Screening results (PubChem BioAssay)
This is a sample that favours compounds with a hit; in the whole collection about 12% have one here.
Sfp PPTase inh: qHTS Assay for Inhibitors of Bacillus subtilis Sfp phosphopantetheinyl transferase (PPTase); Biochemical Sfp PPTase activity, qHTS; Potency, µM, usual class: inhibitors; hit rate 3.5% among 310,000; AID 1490, 2009;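 note: the enzyme is Sfp with the accession as filed and its product quenches rhodamine fluorescence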
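With Hepes-Na pH 7.6 buffer containing 10 mM MgCl2, Sfp (15 nM) modified BHQ-2-YbbR (12.5 uM) using rhodamine-CoA (5 uM). Two reads 30 minutes apart at 525/598 nm yielded each well's rate.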
HP1b chromo inh: HTS for Inhibitors of HP1-beta Chromodomain Interactions with Methylated Histone Tails | Potency, µM (doses to about 114 µM), actives largely listed as inhibitors | hit rate 0.56% among 390,000 | AlphaScreen HP1-beta / biotin-H3K9me3 peptide binding | AID 540317, 2011; note: nearly all actives have a fitted effect of over 70% in size
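AlphaScreen: HP1-beta (50 nM) preformed 30 min with biotin-H3(1-18)K9me3 peptide (50 nM) in PBS pH 7.4, 0.01% Tween-20. Compound added for 30 min at RT, then streptavidin donor/nickel chelate acceptor beads (10 ug/mL) for 30 min.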
JMJD2A Tudor: qHTS Assay for Inhibitors of JMJD2A-Tudor Domain; AlphaScreen JMJD2A-Tudor / H3K4me3 peptide binding; hit rate 4.4% among 390,000; Potency, µM (titrated, usually from 114 µM), hits mostly inhibitors; Lysine-specific demethylase 4A (Homo sapiens), O75164; AID 504339, 2011; note: nearly all actives have a fitted effect of over 50% in size
PLK1 PBD inh: qHTS for Inhibitors of PLK1-PDB (polo-like kinase 1 - polo-box domain): Primary Screen; hit rate 2.8% among 360,000; Potency, µM, most hits filed as inhibitors; Plk1 PBD binding of FITC phosphopeptide, fluorescence polarization; note: series mostly up to about 57 µM; nearly all actives have a fitted effect of over 65% in size
Target sequence (P53350 whole entry, looked up, the tested form may be a part): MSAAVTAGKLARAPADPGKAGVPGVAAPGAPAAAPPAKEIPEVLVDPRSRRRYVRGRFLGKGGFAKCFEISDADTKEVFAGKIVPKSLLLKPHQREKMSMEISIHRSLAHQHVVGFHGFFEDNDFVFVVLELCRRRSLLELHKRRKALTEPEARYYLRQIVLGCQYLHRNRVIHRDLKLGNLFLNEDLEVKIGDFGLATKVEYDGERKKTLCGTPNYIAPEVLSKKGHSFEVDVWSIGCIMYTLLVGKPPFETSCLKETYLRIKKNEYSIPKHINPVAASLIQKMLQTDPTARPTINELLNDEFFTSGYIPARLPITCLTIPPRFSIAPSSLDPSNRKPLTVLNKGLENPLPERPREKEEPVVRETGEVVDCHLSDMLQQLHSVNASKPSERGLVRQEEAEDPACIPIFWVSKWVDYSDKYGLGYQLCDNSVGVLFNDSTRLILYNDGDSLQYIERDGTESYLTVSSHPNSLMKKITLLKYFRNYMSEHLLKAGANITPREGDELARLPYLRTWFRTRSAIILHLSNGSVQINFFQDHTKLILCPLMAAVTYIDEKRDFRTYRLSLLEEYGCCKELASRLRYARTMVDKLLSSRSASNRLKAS
BAZ2B inh: qHTS Assay for Inhibitors of BAZ2B | Potency, µM (series often up to 114 µM), usual class: inhibitors | hit rate 4.4% among 360,000 | AID 504333, 2011 | Bromodomain adjacent to zinc finger domain protein 2B (Homo sapiens), Q9UIF8 | AlphaScreen BAZ2B-H3K14Ac peptide displacement; note: nearly all actives have a fitted effect of over 60% in size
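BAZ2B (50 nM) with biotin-H3(5-23)K14Ac peptide (50 nM) in PBS pH 7.4, 0.01% Tween-20, preformed 30 min, then compound 30 min at room temperature; top concentration 110uM. AlphaScreen streptavidin donor/nickel chelate acceptor beads (10 ug/mL final), 20 min dark, signal read.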
G9a block: qHTS Assay for Inhibitors of Histone Lysine Methyltransferase G9a; G9a H3K9 monomethylation, AlphaScreen, 2 h; Histone-lysine N-methyltransferase EHMT2 (Homo sapiens), Q96KQ7; AID 504332, 2011; hit rate 8.8% among 350,000; Potency, µM (series often up to 102 µM), actives largely listed as inhibitors; note: nearly all actives have a fitted effect of over 75% in size
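G9a (20 nM) was preincubated 15 min with compound, then reacted 2 h at room temperature with 500 nM biotin-H3K9 peptide and 20 µM SAM. Monomethyl-H3K9 detected by AlphaScreen using anti-H3K9me1 antibody.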
Numbers stand for hits; n = inactive; u = inconclusive; x = not tested or not shown; ! = not active in a repeat; [ ] = another dose, or the depositor's remark. Calls come from the whole dose curve; as a rule, active = well fitted curve in the direction sought with a large enough effect; inconclusive = small, poorly fitted or top-dose-only effect, or another doubt; inactive = no such curve, though single readings can be large; an effect the other way counts as inactive or inconclusive.

SMILES	Sfp PPTase inh	HP1b chromo inh	JMJD2A Tudor	PLK1 PBD inh	BAZ2B inh	G9a block
Cc1c(Cl)cccc1NC(=O)CN1C(=O)CSc2ccc(S(=O)(=O)N3CCCC3)cc21	x	n	n	x	n	n
CC(C)c1ccc(-c2c(C#N)c(N)nc3c2CCCCC3)cc1	n	n	n	n	n	1.78µM
O=C(/C=C/c1ccc(Cl)cc1)c1cccnc1	u	n	n	u	n	44.7µM
Cc1c(C)n(CCc2ccccc2)c2ncnc(NCCCN(C)C)c12	n	u	u	n	44.7µM	n[2.33 µM]
COc1ccc(NS(=O)(=O)c2ccc3[nH]c4c(c3c2)CCCCCC4)cc1	x	n	n	x	n	n
C[N+](C)(C)CC(=O)N/N=C/c1c2ccccc2cc2ccccc12	n	n	u	n	56µM	35µM
Cc1ccc(S(=O)(=O)Cn2nnnc2C(C(C)C)N2CCC(C(N)=O)CC2)cc1 (stereo not given)	n	n	n	n	n	n
CC(C)c1ccc2oc(=O)cc(CN3CCN(c4ccc(F)cc4)CC3)c2c1	n	n	n	n	n	50µM
Cc1nn(-c2ccccc2)c(OC(=O)c2cccs2)c1S(=O)(=O)c1ccc([N+](=O)[O-])cc1	n	n	u	n	79.4µM	u
CCOC(=O)c1c(C)c(C(=O)NCC2CCCO2)c(C)n1CC (stereo not given)	n	n	n	n	n	n
COc1cccc(-c2n[nH]c(=S)n2Cc2ccco2)c1	31.6µM	n	20µM	u	n	3.16µM
N#CC1=C(N)N(c2ccccc2C#N)C2=C(C(=O)CCC2)C1c1ccsc1 (stereo not given)	n	n	n	n	56µM	u
NC(=O)C1CCN(c2oc(-c3ccc(F)cc3)nc2S(=O)(=O)c2ccccc2)CC1	x	n	n	n	n	n[12.7 µM]
O=C(CSc1nc(=O)n(CCN2CCOCC2)c2c1CCC2)Nc1ccc(Cl)c(Cl)c1	x	n	n	x	n	n
O=[N+]([O-])c1cccc(C2Nc3cccc4cccc(c34)N2)c1	44.7µM	u	50.1µM	n	35.5µM	15.8µM
O=C1CN(C(=O)COc2ccc(F)cc2Br)c2ccccc2N1	n	n	n	n	n	u
O=c1c2c3c(sc2n2c(=S)[nH]nc2n1-c1ccccc1)CCC3	n	n	3.16µM	n	n	x
O=C(NCCCN1CCOCC1)c1ccc(Cl)cc1	n	x	x	x	x	n[12.7 µM]
O=C(CN1CCCCCC1)N/N=C/c1ccc(Cl)c(Cl)c1	n	n	8.9µM	n	50µM	13µM
O=C(O)c1ccccc1C(=O)NNc1ccc(F)cc1F	n	n	n	n	n	50µM
CCOc1ccc(-c2cc(NC(=O)c3ccccc3)c(C(=O)OC)s2)cc1	x	n	n	x	n	n
COc1cc(/C=C2/SC(=Nc3ccc(O)cc3)NC2=O)cc(OC)c1O	n	n	n	n	n	n
CCN(CC)C(=O)c1ccc2c(=O)n(CCOC)c(=S)[nH]c2c1	n	n	18µM	n	u	45µM
O=C(COc1ccccc1F)NC12CC3CC(CC(C3)C1)C2	n	n	n[11.4 µM]	30µM	n	n
CCc1cc(=O)oc2cc(OCC(=O)NCc3ccccn3)ccc12	n	n	u	26.7µM	n	n
SMILES	Sfp PPTase inh	HP1b chromo inh	JMJD2A Tudor	PLK1 PBD inh	BAZ2B inh	G9a block
COc1ccc(C2c3cccn3CCN2S(=O)(=O)c2ccc([N+](=O)[O-])cc2)cc1 (stereo not given)	x	n	n	x	u	12.6µM
O=C1C2C3C=CC(O3)C2C(=O)N1N=C1CCCCC1 (stereo not given)	x	n	n	n	x	x
Cc1sc2ncnc(N3CCCC(C)C3)c2c1C (stereo not given)	n	n	n	n	n	56µM
COc1cccc(C(=O)C[n+]2ccccc2/C=N/O)c1	n	n	n	n	n	50µM
O=C1SCCC1NS(=O)(=O)c1ccc([N+](=O)[O-])cc1 (stereo not given)	n	n	n	n	u	50.1µM
O=C(NCCc1ccccn1)C(F)(F)C(F)(F)C(F)(F)C(F)(F)C(F)(F)C(F)F	n	n	50µM	27µM	n	u
Fc1ccccc1OCCCCCN1CCCC1	n	n	n	n	n	n
CCOc1cccc(-c2nnc3sc(C4CCCCC4)nn23)c1	u	u	n	u	n	35.5µM
COc1cccc(-c2nc(SCC(=O)Nc3ccc4c(c3)OCO4)c(-c3ccccc3)[nH]2)c1	x	u	u	x	u	8.9µM
COc1ccc(Cl)cc1NC(=O)NC(C)c1ccncc1 (stereo not given)	n	n	n	n	n	n
Cn1cccc1CC(=O)N/N=C/c1cc([N+](=O)[O-])ccc1Cl	n	n	n	n	u	45µM
COc1cccc(OCc2nn3c(=O)c(-c4ccccc4)nnc3s2)c1	n	n	n	n	n	n
CC(C)(C)c1ccc(NC(=O)COC(=O)c2ccc3ncsc3c2)cc1	x	n	n	n	n	n[12.7 µM]
CCCCC(=O)N(Cc1ccc(-c2ccccc2-c2nn[nH]n2)cc1)C(C(=O)O)C(C)C (stereo not given)	n	x	x	x	x	n[2.33 µM]
CN(Cc1ccccc1)C(=S)NC(=O)C1CCCCC1	n	n	n	n	n	n
CCCn1c(=O)c2[nH]c(-c3ccc(S(=O)(=O)O)cc3)nc2n(CCC)c1=O	x	n	n	n	n	21µM!
COc1ccccc1Nc1n[nH]c(=S)s1	79µM	22µM	4µM	21µM	20µM	1.3µM
N[C@H]1CCN(O)C1=O	n	x	x	x	x	x
Cc1ccc(NC(=S)N2CCc3[nH]c4ccccc4c3C2)cc1	n	n	u	n	25µM	x
Cc1ccc(C)c(N2CCN(C(=O)Cn3ncc4c([nH]c5ccc(C)cc54)c3=O)CC2)c1	n	n	n	n	n	70.8µM
CCCOc1ccc(Oc2nc(NCC(C)C)nc(N3CCOCC3)n2)nn1	x	n	n	x	n	n
O=C(CNCc1cccs1)Nc1ccc(OC(F)(F)F)cc1	n	28µM	4µM	n	28µM	n[2.33 µM]
O=C1C(Cl)=C(NC2CCc3ccccc32)C(=O)c2ncccc21 (stereo not given)	45µM	x	x	x	x	x
COc1ccc(C2C(C(=O)c3ccco3)=C(O)C(=O)N2CCN2CCOCC2)cc1 (stereo not given)	n	n	u	n	n	50µM
CCc1ccc(/C=C2\SC(=S)N(CCCC(=O)Nc3ccccn3)C2=O)cc1	n	u	u	n	10µM	n[0.501 µM]
O=C(O)/C=C\C(=O)Nc1ccc(F)c(F)c1F	n	n	n	n	n	39.8µM
